Laboratory results reported in PubChem BioAssay AID2551 (National Center for Advancing Translational Sciences (NCATS), 2010).
Hit rate of the full screen: of about 310,000 compounds, about 17,000 (5.5%) were called active. Not shown: some 11% with an inconclusive outcome. The call rests on the fitted dose curve; in most records, active means well fitted inhibition curve with a large enough effect; inconclusive means small, poorly fitted or top-dose-only effect, or effect the other way; inactive means no such curve, though single readings can be large or run the other way. The list comes from a sample in which actives are over-represented; it also holds similar structures and randomly drawn compounds.

target: Nuclear receptor ROR-gamma (Mus musculus) (UniProt P51450); assay: qHTS for inhibitors of ROR gamma transcriptional activity; conditions: Drosophila S2 Gal4-RORgamma UAS-luciferase reporter, 20 h; series mostly up to 53.6 µM; further: nearly all actives have a fitted effect of over 60% in size
In short: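 Luciferase reporter read in Schneider cells carrying Gal4-RORγ (mouse) and UAS-Photinus luciferase; cells given compound 1 h before 700 uM copper sulfate induction, then incubated 20 h at ambient temperature.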
On the % scale 0 is the no-effect control and ±100 the full control effect; potency means the concentration at half of the fitted maximal effect.

Chain of Nuclear receptor ROR-gamma (Mus musculus) (P51450 whole entry, looked up, the tested form may be a part): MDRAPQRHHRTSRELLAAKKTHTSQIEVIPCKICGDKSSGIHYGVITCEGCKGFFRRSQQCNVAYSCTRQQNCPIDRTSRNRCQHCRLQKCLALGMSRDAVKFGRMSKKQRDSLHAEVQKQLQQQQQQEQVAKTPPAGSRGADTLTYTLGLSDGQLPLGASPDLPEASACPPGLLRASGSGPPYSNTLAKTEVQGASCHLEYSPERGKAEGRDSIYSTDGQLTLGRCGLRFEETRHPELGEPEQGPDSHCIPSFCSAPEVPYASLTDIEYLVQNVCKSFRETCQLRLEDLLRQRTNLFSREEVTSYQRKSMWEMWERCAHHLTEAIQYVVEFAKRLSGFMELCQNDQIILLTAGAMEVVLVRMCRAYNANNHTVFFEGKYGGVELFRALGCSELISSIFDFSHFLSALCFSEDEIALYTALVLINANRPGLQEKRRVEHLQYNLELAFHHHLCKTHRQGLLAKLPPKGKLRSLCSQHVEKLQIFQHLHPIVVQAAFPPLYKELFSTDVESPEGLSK

Potency, active:
CCS(=O)(=O)c1cc([N+](=O)[O-])c(Sc2ccccc2N)s1 7.94 µM
O=C(O)COc1ccc(-c2nccc(-c3cccs3)n2)cc1 5.62 µM
COc1ccc(OC)c(C2C3=C(N=c4s/c(=C\c5cccc(O)c5)c(=O)n42)c2ccccc2CC3)c1 (stereo unspecified) 12.6 µM
CC(=O)N1CCN(c2ccccc2NC(=S)NC(=O)c2cc3ccccc3o2)CC1 11.2 µM
COc1ccc(/C=C/c2noc(-c3ccccc3OC(C)=O)n2)cc1 11.2 µM
CCOC(=O)c1cnc(Nc2nc3ccccc3o2)nc1CSC(=S)N1CCCCC1 0.447 µM
COc1cc(SC#N)ccc1N=Cc1c(C)[nH]n(-c2ccc(C)cc2)c1=O 6.31 µM
Cc1cc(C)c(C2C3=C(Nc4c2c(C)nn4-c2ccccn2)c2ccccc2C3=O)c(C)c1 (stereo unspecified) 2.51 µM
COc1cccc(C(=O)Nc2nc3ccc(S(C)(=O)=O)cc3s2)c1 7.94 µM
CCc1ccccc1N1CN(Cc2ccco2)CNC1=S 4.47 µM
Cc1ccc(/C=N/NC(=O)C2=NNC(c3ccccc3)(c3ccccc3)C2)c(O)c1 1.26 µM
Nc1c(Cl)cc(-c2csc(N3CCCC3c3nc4cc(Cl)c(Cl)cc4n3CCOCCO)n2)cc1Cl (stereo unspecified) 14.1 µM
C=CCn1c(-c2sc(-c3ccccc3)nc2C)n[nH]c1=S 2.51 µM
O=C(CN1C(=O)/C(=C\c2ccccc2F)SC1=S)Nc1nc2ccccc2s1 11.2 µM
Cc1ccc(-c2nnc(SCC(=O)N/N=C/c3cccs3)n2-c2ccc(C)cc2)cc1 17.8 µM
C=CCNC(=O)c1ccc2c3n(nc2c1)-c1ccc(C)cc1CO3 7.08 µM
CCCc1ccc(OCC(=O)NNC(=S)NC(=O)c2ccco2)cc1 12.6 µM
CCOc1cccc(/C=C/c2ccc3ccccc3n2)c1OC(C)=O 3.98 µM
O=C(O)c1ccc(N/N=C/c2ccc3ncccc3c2)cc1 0.398 µM
CCOc1cc(/C=C(/C#N)c2ccc(Cl)cc2)cc(Cl)c1OCC(=O)O 0.891 µM
C/C(=N\NC(=S)NCc1ccccc1)c1ccc(Cl)cc1 3.55 µM
CC(C)n1c(-c2ccncc2)n[nH]c1=S 12.6 µM
O=C(N/N=C/c1ccccc1O)C1CCCC1 0.158 µM
CCOC(=O)C1(CCOC)CCN(Cc2ccc(C(=O)OC)cc2)CC1 7.08 µM

Potency, inactive:
COc1ccccc1-c1nnc(SCC(=O)Nc2ccccc2)o1
CC(C)c1nnc(NC(=O)CCC(=O)N2CCN(c3cccc(Cl)c3)CC2)s1
CC1CN(S(=O)(=O)c2cccc(C(F)(F)F)c2)CN1C(=O)N1CCOCC1 (stereo unspecified)
O=C(NC1CC1)c1cccc(Br)c1
COc1ccc(OCC(=O)NCCS(=O)(=O)N2CCN(c3ccc(F)cc3)CC2)cc1
COc1cccc(CNC(=O)CN(C)S(=O)(=O)c2ccc3c(c2)c(=O)n(C)c(=O)n3C)c1
CCCCOc1ccc(C(=O)NCc2ccncc2)cc1
Cc1ccc(C(=O)Oc2ccc(C(=S)N3CCOCC3)cc2)cc1
CN(C)CCN(C(=O)C1CCCCC1)c1nc2cc3c(cc2s1)OCO3
Cc1ccc(NC(=O)Cn2nnc(C(=O)NCc3ccco3)c2N)c(C)c1
Cc1ccccc1NC(=O)Cn1cc(C(=O)C2CC2)c2ccccc21
CC(C)c1ccc(S(=O)(=O)NC2CCCC2)cc1
O=C(COCc1cc(-c2ccc3c(c2)OCO3)on1)N1CCN(c2cccc(Cl)c2)CC1
CCc1ccccc1N(CC(=O)NCC1CCCO1)C(=O)CCC(=O)Nc1nccs1 (stereo unspecified)
CCOc1ccc(N(CC(=O)Nc2cccc(OC)c2)S(C)(=O)=O)cc1
COc1ccc(NS(=O)(=O)c2ccc3oc(SCC(N)=O)nc3c2)cc1
CCC(=O)Nc1ccc(S(=O)(=O)Nc2c(NC)c3ccccc3oc2=O)cc1
O=C(NCc1ccco1)C(c1ccncc1)N(C(=O)Cn1nnc2ccccc21)c1ccccc1 (stereo unspecified)
COc1ccc(Oc2ncc3nc(C)c(=O)n(-c4ccccc4)c3n2)cc1
O=C(NCCS(=O)(=O)N1CCN(c2ccccc2F)CC1)c1ccc(Br)o1
Cc1nc(COc2cc3oc(=O)cc(C)c3cc2Cl)cs1
O=C(N/N=C/c1ccc(O)c2ccccc12)c1cccnc1
CCOC(=O)c1c(NC(=O)CCC(=O)NCc2ccco2)sc2c1CCCC2
NC(=O)c1ccc(NC(=O)COC(=O)C(Cc2ccccc2)NC(=O)c2ccccc2)cc1 (stereo unspecified)
CC(=O)Nc1ccc(NS(=O)(=O)c2ccc3c(c2)NC(=O)CC(=O)N3)cc1
Brc1ccccc1C1N=C(c2ccccc2)NO1 (stereo unspecified)
Oc1ccccc1C1=NN(c2ccccc2)C(c2ccccc2)C1 (stereo unspecified)
Cc1ccc(Nc2nnc(SCc3ccccc3)s2)cc1
O=C(CCC(=O)c1cccs1)NCc1ccccc1
C=CCn1cnc2scc(-c3ccccc3)c2c1=O
O=C(NCc1ccccn1)Nc1ccc(F)cc1
Cc1ccccc1NC(=O)c1ccccc1NS(=O)(=O)c1cccc2cccnc12
CC(C)C(=O)Nc1cccc(NC(=O)c2ccc([N+](=O)[O-])cc2Cl)c1
CCc1ccc(S(=O)(=O)Nc2cc3c(cc2N2CCCCC2)n(C)c(=O)c(=O)n3C)cc1
COc1ccc(C(CNC(=O)c2cc3c(s2)CCCC3)N2CCOCC2)cc1 (stereo unspecified)
COc1ccccc1OCc1nnc(SCC(N)=O)n1-c1ccccc1
COc1cccc(-c2nc3n(n2)C(c2ccccc2Cl)C(C(N)=O)=C(C)N3)c1 (stereo unspecified)
COC(=O)c1ccccc1NC(=O)CSc1n[nH]c(-c2ccncc2)n1
CCn1c(CNC(=O)c2cc(OC)c(OC)c(OC)c2)cc2cc(C)ccc21
COc1ccc(C(=O)NCc2nnc(SCC(=O)NC3=NCCS3)n2C)cc1
Cc1cc(=O)oc2c3c(cc(OCC(=O)NCc4ccccn4)c12)OC(C)(C)CC3
COc1ccccc1CNC(=O)C1CCN(S(=O)(=O)c2ccc3c(c2)CC(C)N3C(=O)C2CC2)CC1 (stereo unspecified)
Cc1ccsc1C(=O)N[C@@H](C)c1nnc2ccccn12
O=C(NCc1cccc(C(F)(F)F)c1)c1cccc(S(=O)(=O)N2CCN(Cc3ccccc3)CC2)c1
COc1ccc(NC(=O)Nc2cccc3cccnc23)cc1
COc1ccccc1C(=O)NNC(=O)c1ccc(NC(=O)c2ccccc2)cc1
O=c1[nH]c(NCCO)nnc1Cc1ccc(Cl)cc1
OCC1(CCOc2ccccc2)CCN(Cc2cn[nH]c2-c2ccccc2)CC1
O=C(Nc1ccccc1N1CCN(C(=O)c2ccccc2)CC1)c1ccco1
C/C(=N/NC(=O)c1ccc(Br)o1)c1ccc(C)o1
O=C(CN1CCOC1=O)N1CCCC(Nc2ccc(F)c(F)c2)C1 (stereo unspecified)
CCN1CCN(CCNC(=O)c2ccc3c(c2)NC(=O)/C(=C\c2ccc(OC)c(OC)c2)S3)CC1
CC(=O)Nc1ccc(Nc2ncnc3c2nnn3Cc2ccccc2Cl)cc1
Cc1nn(-c2ccccn2)c2c1C(c1ccncc1)C1=C(CC(C)(C)CC1=O)N2 (stereo unspecified)
CCN(CC)CC(=O)c1c[nH]c2ccc(OC)cc12
CCOC(=O)N1CCN(C(=S)Nc2ccc(C)cc2C)CC1
CCc1ccc(C(CNc2nc(C(F)(F)F)nc3ccccc23)N(C)C)cc1 (stereo unspecified)
COc1ccccc1CNS(=O)(=O)c1c(C)[nH]c(C)c1C(=O)N1CCCCC1
COC(=O)[C@@H]1CC(O)CN1C(=O)C12CC3CC(CC(C3)C1)C2 (stereo partly specified)
O=C(O)C1CC=CCC1C(=O)Nc1ccccc1C(=O)N1CCN(c2ccccc2)CC1 (stereo unspecified)
Cc1ccccc1Nc1nnc(C)c(=O)[nH]1
COc1ccc2[nH]c(C(=O)N3CCN(C)CC3)c(C)c2c1
Brc1ccc(-c2csc(N/N=C/c3cccnc3)n2)cc1
COc1ccccc1-n1c(-c2cc(-c3ccco3)[nH]n2)n[nH]c1=S
CC(C)(O)C#Cc1ccc(CN2CCC(CO)(CCc3ccccc3)CC2)cc1
O=C1COc2ccc(S(=O)(=O)Nc3ccc(OC(F)(F)F)cc3)cc2N1
NNC(=O)CSc1nnc(-c2ccccc2)n1-c1ccccc1
CC(C)OC(=O)c1ccc(COc2ccc3ccc(=O)oc3c2)o1
O=C(Cn1nnc(-c2ccccc2)n1)NCc1ccc2c(c1)OCO2
Cc1cc2nc(C(F)(F)F)cc(-c3cccs3)n2n1
COc1ccccc1CC(=O)NCCc1c[nH]c2ccccc12
Cc1cccc(C(=O)O)c1
CCCCN(CC)C(=O)C1CCCN(S(=O)(=O)c2cccc3nsnc23)C1 (stereo unspecified)
C=CCn1c(SCC(=O)CC(=O)OCC)nc2cc(C(=O)N3CCC(C(N)=O)CC3)ccc2c1=O
Cc1c(C)c(C)c(S(=O)(=O)NCCc2ccccn2)c(C)c1C
CNC(=O)C(=O)N/N=C/c1ccccn1
C=CCNC(=O)c1ccccc1SCc1c(C)noc1C
CCOC(=O)c1cnc(-c2ccccc2)nc1Oc1ccc(C)cc1
CCCNC(=O)CCc1c(C)nc2c(c(C)nn2-c2ccc(C)cc2)c1C
Brc1ccccc1CN1CCC(Cc2ccccc2)CC1
COc1ccc(C(=O)CCC(=O)Nc2ccc(Cl)cc2)cc1
CCNC(=S)N1CCN(C(=O)c2ccco2)CC1

Activity change, negative = inhibition, inactive:
CC(C)CN(Cc1c(O)ccc2c(=O)c(-c3ccccc3)coc12)CC(C)C 27% [at 1.91 µM]
Cc1[nH]c2ccc(S(N)(=O)=O)cc2c1C -1.39% [at 10 µM]
CCOc1ccc2nc(/N=C/c3nc(-c4ccccc4)oc3O)sc2c1 -14.9% [at 10 µM]
Cc1cccc(NC(=O)c2cccc(C(=O)Nc3cccc(C)c3C)n2)c1C -10.9% [at 1.91 µM]
CCCc1cc(=O)[nH]c(SCC(=O)N2CCN(S(=O)(=O)c3ccc(C)cc3C)CC2)n1 4.85% [at 10 µM]
